Active and inactive are the calls of the source.
Experiments:
[1] = binders of probe aFSTL3 on microarray, primary screen, stem cell growth factor project, biochemical, small-molecule microarray, fluorescence 635/667 (AID 1064); settings: higher = more signal;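 further: measures binding of the biotinylated anti-FSTL3 antibody to printed compounds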
[2] = binders from COS7 lysate, DM2A8 probe, primary screen, torsin A project, cell lysate, small-molecule microarray, fluorescence 635/667 (AID 1065); settings: higher = more signal, COS7 lysate expressing mutant human TOR1A
[3] = binders of probe aFGF2 on microarray, primary screen, stem cell growth factor project, biochemical, small-molecule microarray, fluorescence 635/667 (AID 1067); settings: higher = more signal;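 further: measures binding of biotinylated aFGF2 protein to printed compounds on slides; z-score merges feature fluorescence and signal-to-noise across triplicate slides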
[4] = binders of probe aFGF10 on microarray, primary screen, stem cell growth factor project, biochemical, small-molecule microarray, fluorescence 635/667 (AID 1071); settings: higher = more signal;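 further: score merges 667 nm spot intensity and signal to noise from triplicate slides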
[5] = molecular target: Neurogenic locus notch homolog protein 2 (Homo sapiens) (UniProt Q04721); experiment: Notch2 binders on small-molecule microarrays, primary screen, biochemical, small-molecule microarray, 635 nm fluorescence, stem cell growth factors (AID 1073); settings: Notch2 binding, higher = more signal
Sequence of Neurogenic locus notch homolog protein 2 (Homo sapiens) (Q04721 whole entry, looked up, canonical isoform): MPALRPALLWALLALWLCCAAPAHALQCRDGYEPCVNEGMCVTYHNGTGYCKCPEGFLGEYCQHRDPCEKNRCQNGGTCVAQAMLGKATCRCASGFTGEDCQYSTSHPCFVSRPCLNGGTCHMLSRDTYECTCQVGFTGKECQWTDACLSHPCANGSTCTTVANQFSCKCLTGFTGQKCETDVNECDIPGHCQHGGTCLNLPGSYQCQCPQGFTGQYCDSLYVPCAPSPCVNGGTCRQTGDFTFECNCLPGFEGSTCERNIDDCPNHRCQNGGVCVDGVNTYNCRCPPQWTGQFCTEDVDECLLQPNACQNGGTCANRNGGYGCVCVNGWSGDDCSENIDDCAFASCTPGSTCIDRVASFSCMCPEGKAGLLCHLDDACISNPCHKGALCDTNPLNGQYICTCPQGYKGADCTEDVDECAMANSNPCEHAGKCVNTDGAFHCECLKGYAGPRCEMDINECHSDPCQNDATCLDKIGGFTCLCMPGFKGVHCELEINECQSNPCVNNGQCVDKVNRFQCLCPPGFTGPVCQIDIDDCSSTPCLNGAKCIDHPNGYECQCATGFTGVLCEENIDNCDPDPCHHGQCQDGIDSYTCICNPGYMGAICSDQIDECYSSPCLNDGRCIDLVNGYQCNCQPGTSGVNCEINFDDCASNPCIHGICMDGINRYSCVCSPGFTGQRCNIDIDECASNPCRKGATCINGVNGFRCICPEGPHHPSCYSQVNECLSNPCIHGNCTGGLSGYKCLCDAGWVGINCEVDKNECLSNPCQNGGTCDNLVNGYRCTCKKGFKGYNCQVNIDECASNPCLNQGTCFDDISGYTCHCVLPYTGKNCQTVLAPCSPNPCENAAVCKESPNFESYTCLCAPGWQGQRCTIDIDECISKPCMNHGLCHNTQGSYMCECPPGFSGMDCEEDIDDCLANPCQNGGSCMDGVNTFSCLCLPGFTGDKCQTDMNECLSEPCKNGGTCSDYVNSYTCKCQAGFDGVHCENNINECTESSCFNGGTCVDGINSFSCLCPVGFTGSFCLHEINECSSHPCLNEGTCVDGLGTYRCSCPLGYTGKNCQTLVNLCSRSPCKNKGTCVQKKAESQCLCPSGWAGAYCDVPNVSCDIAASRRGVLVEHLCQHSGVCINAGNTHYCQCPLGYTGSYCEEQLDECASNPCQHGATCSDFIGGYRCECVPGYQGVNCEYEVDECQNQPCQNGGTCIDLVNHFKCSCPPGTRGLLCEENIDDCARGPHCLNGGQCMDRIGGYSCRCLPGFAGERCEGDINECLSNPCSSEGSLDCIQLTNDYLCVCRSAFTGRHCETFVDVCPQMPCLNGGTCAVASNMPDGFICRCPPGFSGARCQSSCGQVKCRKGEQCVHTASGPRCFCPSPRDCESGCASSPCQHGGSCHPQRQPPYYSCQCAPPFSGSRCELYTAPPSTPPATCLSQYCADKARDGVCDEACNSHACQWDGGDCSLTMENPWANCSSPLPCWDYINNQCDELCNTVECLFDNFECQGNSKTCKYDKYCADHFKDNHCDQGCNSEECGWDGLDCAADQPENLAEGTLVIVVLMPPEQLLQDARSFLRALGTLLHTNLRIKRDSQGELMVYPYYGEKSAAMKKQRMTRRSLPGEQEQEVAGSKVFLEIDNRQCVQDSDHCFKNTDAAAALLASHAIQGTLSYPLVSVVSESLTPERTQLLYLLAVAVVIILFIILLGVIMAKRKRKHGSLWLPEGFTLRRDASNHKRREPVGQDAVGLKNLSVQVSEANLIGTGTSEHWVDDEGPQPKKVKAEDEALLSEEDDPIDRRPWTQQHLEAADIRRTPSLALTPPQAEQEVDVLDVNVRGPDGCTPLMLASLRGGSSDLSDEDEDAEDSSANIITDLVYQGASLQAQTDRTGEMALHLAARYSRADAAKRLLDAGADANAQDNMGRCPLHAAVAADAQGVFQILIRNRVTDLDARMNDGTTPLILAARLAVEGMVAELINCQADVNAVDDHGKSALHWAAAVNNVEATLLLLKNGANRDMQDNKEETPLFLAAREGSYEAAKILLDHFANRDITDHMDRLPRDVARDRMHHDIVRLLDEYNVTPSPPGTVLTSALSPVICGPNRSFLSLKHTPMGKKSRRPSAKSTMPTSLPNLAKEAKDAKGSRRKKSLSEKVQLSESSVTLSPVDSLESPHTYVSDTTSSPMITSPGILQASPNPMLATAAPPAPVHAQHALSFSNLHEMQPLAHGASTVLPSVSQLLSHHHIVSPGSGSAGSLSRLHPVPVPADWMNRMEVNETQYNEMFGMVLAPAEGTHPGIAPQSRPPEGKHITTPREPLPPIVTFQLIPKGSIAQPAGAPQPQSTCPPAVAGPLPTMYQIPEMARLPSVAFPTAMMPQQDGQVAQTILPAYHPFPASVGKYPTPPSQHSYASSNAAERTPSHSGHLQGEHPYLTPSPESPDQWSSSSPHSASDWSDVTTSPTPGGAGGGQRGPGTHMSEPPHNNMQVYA

[6] = molecular target: Pro-neuregulin-1, membrane-bound isoform (Homo sapiens) (UniProt Q02297); experiment: NRG1 binders on small-molecule microarrays, primary screen, psychiatric disease protein project, biochemical, small-molecule microarray, fluorescence 635/667 (AID 1075); settings: NRG1 binding, 635 nm fluorescence, higher = more signal;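 further: score combines 667 nm spot fluorescence with signal to noise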
[7] = tested on: Neuregulin-1 EGF-like domain; experiment: binders of neuregulin-1 EGF-like domain, primary screen, biochemical, small-molecule microarray, 635 nm fluorescence (AID 1081); settings: small-molecule microarray binding, higher = more signal;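 further: binding of the protein to compounds printed on small-molecule microarray slides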
[8] = FRG1 promoter luciferase signal modulators, primary screen, FRG1 inhibition for FSHD, cell-based, C2C12 myotubes, firefly/Renilla luciferase, luminescence (AID 1084); settings: higher = more signal, called active from +8 up or from −8 down
[9] = binders of probe aFST on microarray, primary screen, stem cell growth factor project, biochemical, small-molecule microarray, fluorescence 635/667 (AID 1086); settings: higher = more signal;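 further: score merges 667 nm fluorescence with signal-to-noise of each printed compound spot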
[10] = binders of probe aHhip on microarray, primary screen, stem cell growth factor project, biochemical, small-molecule microarray, fluorescence 635/667 (AID 1087); settings: higher = more signal;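 further: score merges spot fluorescence at 667nm with spot signal to noise ratio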
[11] = tested on: PRMT1 (protein arginine N-methyltransferase 1); experiment: PRMT1 binders on small-molecule microarrays, primary screen, biochemical, small-molecule microarray, 635 nm fluorescence (AID 1088); settings: small-molecule microarray binding, higher = more signal;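 further: binding of Prmt1 protein to compounds spotted on small-molecule microarray slides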
[12] = yeast growth modulation, basal conditions, primary screen, YJM789 clinical isolate, OD600, 24 h (AID 1089);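 further: growth of clinical yeast isolate S. cerevisiae YJM 789 seeded 1000 cells per well; test concentration not given here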; settings: S. cerevisiae YJM789 growth, higher = more signal, called active from +8 up or from −8 down
[13] = fission yeast growth modulation, primary screen, strain 972, OD600, 24 h, no modulator (AID 1090);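 further: basal condition with compound alone and no growth modifier present; test concentration not given here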; settings: S. pombe 972 growth, higher = more signal, called active from +8 up or from −8 down
[14] = S. cerevisiae growth modulation with rapamycin, primary screen, strain BY4716, OD600, 96 h (AID 1091); settings: higher = more signal, called active from +8 up or from −8 down; further: test concentration not given here
[15] = molecular target: Torsin-1A-interacting protein 2 (Homo sapiens) (UniProt Q8NFQ8); experiment: LULL1 binders on small-molecule microarray, primary screen, cell lysate, human LULL1 lysate, 635/667 nm fluorescence (AID 1092); settings: hLULL1 lysate binding, 635 nm fluorescence, higher = more signal;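 further: probe is lysate of COS7 cells overexpressing human LULL1; score merges per-feature 667 nm fluorescence with signal-to-noise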
[16] = E. coli growth modulation, two-sided OD650, primary screen, E. coli filamentation project, strain DRC41, 24 h (AID 1093); settings: OD650, 24 h, higher = more signal, called active from +8 up or from −8 down;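 further: MC1000 strain lacking acrAB efflux and sulA so SOS filamentation is blocked; test concentration not given here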
[17] = small-molecule microarray binders of probe aLefty2, primary screen, biochemical, biotinylated probe, 635/667 nm fluorescence (AID 1094); settings: higher = more signal;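 further: score merges spot fluorescence near 667 nm with spot signal-to-noise ratio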
[18] = tested on: Noggin (protein binding on small-molecule microarray); experiment: Noggin binders on small-molecule microarray, primary screen, biochemical, 635/667 nm fluorescence (AID 1095); settings: 635 nm fluorescence, higher = more signal;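 further: score merges 667 nm feature fluorescence with signal to noise over triplicate slides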
[19] = molecular target: Neurogenic locus notch homolog protein 3 (Homo sapiens) (UniProt Q9UM47); experiment: NOTCH3 binders on small-molecule microarray, primary screen, biochemical, 635/667 nm fluorescence (AID 1096); settings: NOTCH3 binding, 635 nm fluorescence, higher = more signal
Sequence of Neurogenic locus notch homolog protein 3 (Homo sapiens) (Q9UM47 whole entry, looked up): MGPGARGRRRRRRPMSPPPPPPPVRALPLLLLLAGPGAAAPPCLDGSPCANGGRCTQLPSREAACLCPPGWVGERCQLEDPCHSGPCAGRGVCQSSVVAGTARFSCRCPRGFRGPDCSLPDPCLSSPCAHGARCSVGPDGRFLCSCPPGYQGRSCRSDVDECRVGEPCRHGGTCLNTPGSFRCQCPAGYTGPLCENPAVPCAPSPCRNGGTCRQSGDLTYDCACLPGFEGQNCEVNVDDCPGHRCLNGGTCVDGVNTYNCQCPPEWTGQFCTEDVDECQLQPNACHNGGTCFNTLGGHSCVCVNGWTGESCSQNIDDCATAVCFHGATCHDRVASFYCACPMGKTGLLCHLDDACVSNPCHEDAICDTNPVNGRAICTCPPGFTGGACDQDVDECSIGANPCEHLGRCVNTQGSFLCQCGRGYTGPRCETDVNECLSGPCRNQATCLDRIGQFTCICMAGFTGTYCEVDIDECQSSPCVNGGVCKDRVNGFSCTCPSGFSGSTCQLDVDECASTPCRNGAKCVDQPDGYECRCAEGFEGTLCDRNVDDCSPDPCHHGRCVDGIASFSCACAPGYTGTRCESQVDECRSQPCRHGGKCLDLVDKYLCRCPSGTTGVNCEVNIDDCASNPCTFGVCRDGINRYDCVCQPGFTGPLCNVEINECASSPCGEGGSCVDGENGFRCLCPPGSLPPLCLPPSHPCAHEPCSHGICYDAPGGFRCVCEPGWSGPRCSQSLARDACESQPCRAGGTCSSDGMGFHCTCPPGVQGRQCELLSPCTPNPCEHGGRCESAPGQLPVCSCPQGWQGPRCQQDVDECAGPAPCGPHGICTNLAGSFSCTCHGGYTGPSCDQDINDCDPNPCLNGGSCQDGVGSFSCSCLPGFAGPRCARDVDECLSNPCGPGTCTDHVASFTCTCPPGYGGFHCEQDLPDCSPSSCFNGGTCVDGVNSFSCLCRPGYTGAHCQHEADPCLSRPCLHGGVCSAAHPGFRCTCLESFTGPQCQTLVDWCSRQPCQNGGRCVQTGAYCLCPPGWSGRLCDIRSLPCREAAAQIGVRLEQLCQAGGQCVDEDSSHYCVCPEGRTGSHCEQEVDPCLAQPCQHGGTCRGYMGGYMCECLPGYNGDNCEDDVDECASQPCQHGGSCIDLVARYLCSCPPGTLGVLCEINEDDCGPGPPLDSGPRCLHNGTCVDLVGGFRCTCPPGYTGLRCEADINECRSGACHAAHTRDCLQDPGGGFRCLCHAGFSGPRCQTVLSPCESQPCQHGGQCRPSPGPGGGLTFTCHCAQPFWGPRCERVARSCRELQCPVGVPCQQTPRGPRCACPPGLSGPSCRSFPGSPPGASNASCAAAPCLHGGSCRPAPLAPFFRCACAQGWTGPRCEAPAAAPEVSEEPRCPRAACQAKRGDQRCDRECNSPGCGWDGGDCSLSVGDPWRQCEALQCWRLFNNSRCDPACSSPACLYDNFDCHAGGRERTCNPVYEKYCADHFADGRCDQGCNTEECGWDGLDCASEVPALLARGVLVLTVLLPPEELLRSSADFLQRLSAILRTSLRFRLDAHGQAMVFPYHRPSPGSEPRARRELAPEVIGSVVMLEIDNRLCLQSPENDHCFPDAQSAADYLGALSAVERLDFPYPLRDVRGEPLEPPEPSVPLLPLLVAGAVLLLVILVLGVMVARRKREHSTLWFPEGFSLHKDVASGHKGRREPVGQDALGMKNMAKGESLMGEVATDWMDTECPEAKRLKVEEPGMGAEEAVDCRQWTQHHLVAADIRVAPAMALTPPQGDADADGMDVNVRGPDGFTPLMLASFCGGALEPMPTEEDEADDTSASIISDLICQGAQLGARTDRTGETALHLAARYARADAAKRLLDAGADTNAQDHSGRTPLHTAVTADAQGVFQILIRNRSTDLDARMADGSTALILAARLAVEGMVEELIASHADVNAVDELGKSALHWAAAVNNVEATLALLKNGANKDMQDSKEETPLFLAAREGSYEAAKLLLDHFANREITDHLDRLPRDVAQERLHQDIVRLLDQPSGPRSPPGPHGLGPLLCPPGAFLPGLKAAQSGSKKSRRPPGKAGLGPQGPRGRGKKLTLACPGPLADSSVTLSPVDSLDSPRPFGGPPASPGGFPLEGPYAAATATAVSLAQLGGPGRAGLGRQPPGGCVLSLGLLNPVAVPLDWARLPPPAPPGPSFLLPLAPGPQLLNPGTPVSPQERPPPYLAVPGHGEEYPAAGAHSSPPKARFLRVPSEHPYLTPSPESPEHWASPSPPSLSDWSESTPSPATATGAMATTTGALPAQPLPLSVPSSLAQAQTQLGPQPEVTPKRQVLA

[20] = small-molecule microarray binders of probe aEGFR, primary screen, biochemical, biotinylated probe, 635/667 nm fluorescence (AID 1097); settings: higher = more signal;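 further: probe is a biotinylated anti-EGFR antibody binding compounds printed on slides; score combines fluorescence near 667 nm and signal to noise of each spot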

C=C[C@@H](C)[C@H](O)c1ccc(OCCO)cc1
composite z-score [1]: 0.684
composite z-score [2]: -1.91
composite z-score [3]: -0.182
composite z-score [4]: -0.84
composite z-score [5]: -1.67
composite z-score [6]: -0.0655
composite z-score [7]: 1.04
z-score [8]: 5.39 (inactive)
composite z-score [9]: -1.06
composite z-score [10]: -0.236
composite z-score [11]: -0.365
z-score [12]: 0.217 (inactive)
z-score [13]: -0.297 (inactive)
z-score [14]: -0.0577 (inactive)
composite z-score [15]: 1.14
z-score [16]: -0.0261 (inactive)
composite z-score [17]: -0.225
composite z-score [18]: -1.34
composite z-score [19]: -0.743
composite z-score [20]: -0.37

COc1cccc(/C=C(\C#N)C(=O)Nc2c(C)n(C)n(-c3ccccc3)c2=O)c1
composite z-score [1]: -0.408
composite z-score [2]: 0.251
composite z-score [3]: -0.107
composite z-score [4]: 0.324
composite z-score [5]: 0.694
composite z-score [6]: 1.06
composite z-score [7]: 1.1
z-score [8]: -0.496 (inactive)
composite z-score [9]: 0.336
composite z-score [10]: -0.216
composite z-score [11]: 0.564
z-score [12]: -1.58 (inactive)
z-score [13]: -0.958 (inactive)
z-score [14]: -0.978 (inactive)
composite z-score [15]: 2.66
z-score [16]: -0.23 (inactive)
composite z-score [17]: 0.0852
composite z-score [18]: 0.161
composite z-score [19]: 0.539
composite z-score [20]: -0.0828

COCCOC(=O)N1C(=O)[C@@]2(c3cc(C#CCC(C(=O)OC)C(=O)OC)ccc31)[C@H](C(=O)NC[C@H](O)c1ccccc1)[C@H]1C(=O)O[C@H](c3ccccc3)[C@H](c3ccccc3)N1[C@@H]2c1ccc(OCCO)cc1
composite z-score [1]: -0.341
composite z-score [2]: 0.0051
composite z-score [3]: -0.113
composite z-score [4]: 0.245
composite z-score [5]: 0.917
composite z-score [6]: 0.161
composite z-score [7]: 1.23
z-score [8]: 0.856 (inactive)
composite z-score [9]: 0.5
composite z-score [10]: -0.0994
composite z-score [11]: 1.56
z-score [12]: 2.22 (inactive)
z-score [13]: 2.7 (inactive)
z-score [14]: 7 (inactive)
composite z-score [15]: 2.08
z-score [16]: 0.6 (inactive)
composite z-score [17]: -0.109
composite z-score [18]: 1.69
composite z-score [19]: 1.04
composite z-score [20]: 0.0097

Cc1ccc([C@H]2C(C(=O)O)=C[C@@H](C(C)(C)C)N2S(=O)(=O)c2ccc(C)cc2)cc1
composite z-score [1]: 0.137
composite z-score [2]: -0.0985
composite z-score [3]: 0.17
composite z-score [4]: 0.965
composite z-score [5]: 1.55
composite z-score [6]: 1.54
composite z-score [7]: 1.17
z-score [8]: -2.04 (inactive)
composite z-score [9]: 0.734
composite z-score [10]: 0.235
composite z-score [11]: 1.39
z-score [12]: -0.225 (inactive)
z-score [13]: 0.289 (inactive)
z-score [14]: 0.118 (inactive)
composite z-score [15]: 3.25
z-score [16]: -1.01 (inactive)
composite z-score [17]: 0.118
composite z-score [18]: 0.101
composite z-score [19]: 1.04
composite z-score [20]: 0.155

C=C(COC)C(=O)CC[C@H](OC(=O)c1cccnc1)c1ccc(CO)o1
composite z-score [1]: -0.403
composite z-score [2]: -0.049
composite z-score [3]: -0.124
composite z-score [4]: 0.842
composite z-score [5]: 0.574
composite z-score [6]: 0.57
composite z-score [7]: 1.12
z-score [8]: 0.292 (inactive)
composite z-score [9]: 0.34
composite z-score [10]: -0.0994
composite z-score [11]: 1.33
z-score [12]: -1.26 (inactive)
z-score [13]: -0.292 (inactive)
z-score [14]: -0.35 (inactive)
composite z-score [15]: 0.103
z-score [16]: -0.252 (inactive)
composite z-score [17]: -0.132
composite z-score [18]: 1.1
composite z-score [19]: 1.02
composite z-score [20]: -0.0313

COCCOC(=O)N1C(=O)[C@@]2(c3cc(C#CCNC(N)=O)ccc31)[C@H](c1ccc(O)cc1)N1[C@H](c3ccccc3)[C@H](c3ccccc3)OC(=O)[C@H]1[C@@H]2C(N)=O
composite z-score [1]: 0.161
composite z-score [2]: -0.412
composite z-score [3]: -0.161
composite z-score [4]: -0.484
composite z-score [5]: -2.04
composite z-score [6]: -0.702
composite z-score [7]: -0.0682
z-score [8]: 0.0283 (inactive)
composite z-score [9]: -0.567
composite z-score [10]: -0.39
composite z-score [11]: -1.22
z-score [12]: 0.878 (inactive)
z-score [13]: 0.0929 (inactive)
z-score [14]: 0.374 (inactive)
composite z-score [15]: -0.841
z-score [16]: 1.04 (inactive)
composite z-score [17]: -0.294
composite z-score [18]: -1.99
composite z-score [19]: -1.15
composite z-score [20]: -0.406

COc1cc(NN2C(C(O)C3CCCCC3)C=CC3C(=O)N(C)C(=O)C32)cc(OC)c1OC (stereo not given)
composite z-score [1]: 0.322
composite z-score [2]: 0.054
composite z-score [3]: 0.162
composite z-score [4]: 0.306
composite z-score [5]: 1.59
composite z-score [6]: 1.65
composite z-score [7]: 1.21
z-score [8]: 0.391 (inactive)
composite z-score [9]: 0.479
composite z-score [10]: 0.0877
composite z-score [11]: 1.48
z-score [12]: 0.137 (inactive)
z-score [13]: 0.169 (inactive)
z-score [14]: 0.0624 (inactive)
composite z-score [15]: 3.46
z-score [16]: -0.853 (inactive)
composite z-score [17]: 0.855
composite z-score [18]: -0.0279
composite z-score [19]: 1.09
composite z-score [20]: 0.186

CC(C)CNC(=O)[C@@H]1c2ccccc2C(=O)N(C2CCCCC2)[C@H]1c1ccc(CO)cc1
composite z-score [1]: 0.386
composite z-score [2]: -0.754
composite z-score [3]: -0.0962
composite z-score [4]: -0.305
composite z-score [5]: -0.354
composite z-score [6]: 1.69
composite z-score [7]: 1.28
z-score [8]: -1.8 (inactive)
composite z-score [9]: 0.0088
composite z-score [10]: 0.0497
composite z-score [11]: 0.933
z-score [12]: -0.417 (inactive)
z-score [13]: -0.641 (inactive)
z-score [14]: -0.812 (inactive)
composite z-score [15]: 3.03
z-score [16]: 3.31 (inactive)
composite z-score [17]: -0.137
composite z-score [18]: -0.369
composite z-score [19]: -0.358
composite z-score [20]: -0.218

CC(C)=CCCC(C)=CC(O)C1C=CC2C(=O)N(c3ccccc3)C(=O)C2N1Nc1ccccc1F (stereo not given)
composite z-score [1]: -0.0417
composite z-score [2]: -0.113
composite z-score [3]: -0.138
composite z-score [4]: 0.498
composite z-score [5]: 0.765
composite z-score [6]: 1.49
composite z-score [7]: 1.09
z-score [8]: 0.314 (inactive)
composite z-score [9]: -0.174
composite z-score [10]: -0.329
composite z-score [11]: 0.945
z-score [12]: -1.23 (inactive)
z-score [13]: -0.347 (inactive)
z-score [14]: -0.707 (inactive)
composite z-score [15]: 2.41
z-score [16]: 0.401 (inactive)
composite z-score [17]: -0.166
composite z-score [18]: -0.0409
composite z-score [19]: 0.761
composite z-score [20]: -0.0828

— PubChem BioAssay
